luminol inh ctr: luminol signal inhibition, Nox1 inhibitor counter-screen | HRP/luminol/H2O2 chemiluminescence counterscreen | inhibition, % at 6.7 µM | 0.4% of 16,000 active; also: reference of the scale not given here
NOTCH agonist: activates NOTCH signaling in reporter cells; NOTCH signaling luciferase reporter cells, luminescence; activation, % at 2.5 µM; 0.4% of 15,000 active; AID 434982; in the data active = activation above about 2.2%
S1P1 ag: S1P1 (human) receptor agonism | 1.5% of 16,000 active | activation, % at 4.5 µM | P21453 | S1P1 agonist cell-based reporter assay; in the data active = activation above about 80%
Target sequence (P21453 whole entry, looked up): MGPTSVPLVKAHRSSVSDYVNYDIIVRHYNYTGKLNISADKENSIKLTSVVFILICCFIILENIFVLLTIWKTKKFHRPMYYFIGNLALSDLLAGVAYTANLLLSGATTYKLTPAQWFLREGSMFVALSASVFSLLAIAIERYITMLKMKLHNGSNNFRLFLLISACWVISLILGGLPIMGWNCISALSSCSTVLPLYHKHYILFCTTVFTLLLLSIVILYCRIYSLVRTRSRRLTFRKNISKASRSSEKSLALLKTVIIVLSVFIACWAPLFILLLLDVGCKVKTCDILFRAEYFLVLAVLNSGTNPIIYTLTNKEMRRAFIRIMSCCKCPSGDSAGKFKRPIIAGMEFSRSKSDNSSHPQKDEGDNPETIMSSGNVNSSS
Nox1 inh: blocks human NADPH oxidase 1 activity | AID 1792 | inhibition, % at 6.7 µM | 0.81% of 16,000 active | HT29 cells, luminol chemiluminescence ROS | Q9Y5S8
rat GALR2 agon: agonists of rat galanin receptor 2 (GALR2). cell-based GALR2 agonist screen. activation, % at 10 µM. AID 833. 0.5% of 16,000 active; in the data active = activation above about 15%
PME-1 Maybr inh: PME-1 (human) inhibition, Maybridge primary screen | recombinant PME-1, FP-Rh probe fluorescence polarization | 0.5% of 16,000 active | inhibition, % at 9 µM; in the data active = inhibition above about 30%
A number is an active result; - = inactive; . = not tested or not shown. Sampled rows, rich in hits. Any-hit rate of the full collection: about 4.1%. Rule as the data show it, unless noted: active = inhibition above about 75%; inactive = the rest.

SMILES	luminol inh ctr	NOTCH agonist	S1P1 ag	Nox1 inh	rat GALR2 agon	PME-1 Maybr inh
O=[N+]([O-])c1cccnc1SCc1csc2ccc(Cl)cc12	-	-	106	-	-	-
Cc1onc(-c2ccccc2)c1NC(=O)Nc1ccc(-n2ccc(C(F)(F)F)n2)cc1	-	-	98	-	-	-
O=c1[nH]c2ccsc2c(=O)n1CCO	-	-	-	84	-	-
COc1ccc(-c2cc(-c3ccc(OC)cc3)c3c(=O)n(C)c(=O)n(C)c3n2)cc1	-	-	81	-	-	-
O=C1CS/C(=C/C(=O)c2cccs2)N1	-	-	-	-	-	-
C=C(C)c1ccccc(=O)c1O	-	4.9	-	-	-	-
Cn1nc(-c2ccccc2)cc1NC(=O)Nc1ccc(OCc2ccccc2)cc1	-	-	-	-	-	-
CCOC(=O)CCc1ccc(Oc2c([N+](=O)[O-])cc(C(F)(F)F)cc2[N+](=O)[O-])cc1	-	.	-	-	-	-
CCOC(=O)CNc1ccc(C(F)(F)F)cc1	-	-	-	-	61	-
COc1cc(-c2nc(-c3ccccc3)c(-c3ccccc3)[nH]2)ccc1O	-	-	-	101	-	-
CCOC(=O)CCc1ccc2c(c1)NC(c1ccc([N+](=O)[O-])s1)O2 (stereo not drawn)	-	-	-	82	-	-
O=[N+]([O-])c1ccc(-c2nc(-c3ccc(-c4csnn4)cc3)no2)cc1	-	-	-	-	-	-
COc1ccccc1Oc1ccc(C(F)(F)F)cc1N	-	-	-	-	-	-
O=C(Oc1ccc(-c2csnn2)cc1)c1ccc([N+](=O)[O-])o1	101	-	-	-	-	-
Cn1cnc(S(=O)(=O)Nc2ccc(N3CCCCC3)cc2)c1	-	-	-	87	-	-
CC(C)(C)C(=O)Oc1ccc(-c2csnn2)cc1	-	-	-	-	-	-
N/C(=N\OC(=O)c1cccc(C(F)(F)F)n1)c1cccc(C(F)(F)F)c1	-	-	91	-	-	-
CCN(CC)c1ccc(NC(=O)c2c(F)cccc2F)c(N(CC)CC)n1	-	-	-	94	-	-
C[n+]1cccc(-c2n[nH]c(-c3ccccc3)n2)c1	-	.	110	-	-	-
O=C(NCc1ccccn1)c1cccnc1SCCS(=O)(=O)c1cccc(C(F)(F)F)c1	-	-	117	-	-	-
COc1ccc(N(C)CC(=O)O)c(C(=O)O)c1	-	-	-	97	-	-
O=c1ccc([N+](=O)[O-])cn1C1CCCCO1 (stereo not drawn)	-	-	94	-	-	-
COc1ccc(Oc2nc(-c3ccccc3)ns2)cc1	-	-	-	-	-	-
O=C(OC1OCCOC1OC(=O)c1ccc([N+](=O)[O-])cc1)c1ccc([N+](=O)[O-])cc1 (stereo not drawn)	-	-	-	-	-	-
S=c1[nH]nc2c(-c3ccccc3)c(-c3ccccc3)c(-c3ccccc3)nn12	-	-	-	-	-	-
SMILES	luminol inh ctr	NOTCH agonist	S1P1 ag	Nox1 inh	rat GALR2 agon	PME-1 Maybr inh
Cc1cc(N2C(=O)C=CC2=O)no1	-	-	-	-	-	-
O=C(O)C(Cc1ccc(O)cc1)N1CCS(=O)(=O)CC1 (stereo not drawn)	-	-	-	-	-	-
O=C(NNC(=O)c1ccccc1[N+](=O)[O-])c1cc2c(s1)-c1ccccc1CC2	-	2.4	-	-	-	-
CC(=O)N(/N=C/c1ccc(F)cc1)C1=NN(C(C)=O)C(c2ccc(F)cc2)S1 (stereo not drawn)	-	-	-	-	-	-
CCc1ccc2[nH]c(C(=O)NCCN3CCCCC3)cc2c1	-	-	-	-	-	-
N#Cc1cc([N+](=O)[O-])ccc1Sc1nnc(N)s1	-	-	-	-	-	-
COc1ccc(C#N)c(C(=O)O)c1	-	-	-	-	-	-
COC(=O)c1sc2cc(Cl)ccc2c1OC(C)C	-	-	-	-	-	-
CCOC(=O)COc1cccc([N+](=O)[O-])c1	-	3.0	-	-	-	-
N#C/C(=C\Nc1ccc(F)c(Cl)c1)C(=O)C1CC1	-	-	-	-	-	-
Cc1ccc([N+](=O)[O-])c(NS(=O)(=O)c2cc(Cl)c(Cl)cc2Cl)c1	-	-	87	-	-	-
O=S(=O)(NCC1CC1)c1ccc(F)cc1F	-	-	-	-	-	-
Cn1nc(C(C)(C)C)cc1C(=O)NCc1ccc2c(c1)CCO2	-	-	80	-	-	-
O=C(Nc1ccccc1)Nc1ccc(-n2ccc(C(F)(F)F)n2)cc1	-	-	-	-	-	-
O=C(NCc1ccccn1)c1cccc(C(F)(F)F)n1	-	-	-	-	-	-
CC(C)(CC(=O)O)CC(=O)N1CCN(c2ncccn2)CC1	-	-	-	-	-	-

Compound activity (PubChem)
